Test results reported in article PMC7862700, “An all-to-all approach to the identification of sequence-specific readers for epigenetic DNA modifications on cytosine”.

Experiments:
Experiment in all cases: DAPPL (digital affinity profiling via proximity ligation, sequencing); 10 mM Tris-HCl pH 7.5, 50 mM NaCl, 1 mM DTT, 4% glycerol, room temperature, 30 min; GST-TFs on glutathione beads, 16-mer random dsDNA library, 0.1% formaldehyde crosslink after washing; high values mean tight binding
Conditions in all cases: protein: recombinant; tags: N-terminal GST; dsDNA, one strand shown
[1] = biological target: T1, ELK1 (Homo sapiens, UniProt P19419 1-428)
T1 sequence: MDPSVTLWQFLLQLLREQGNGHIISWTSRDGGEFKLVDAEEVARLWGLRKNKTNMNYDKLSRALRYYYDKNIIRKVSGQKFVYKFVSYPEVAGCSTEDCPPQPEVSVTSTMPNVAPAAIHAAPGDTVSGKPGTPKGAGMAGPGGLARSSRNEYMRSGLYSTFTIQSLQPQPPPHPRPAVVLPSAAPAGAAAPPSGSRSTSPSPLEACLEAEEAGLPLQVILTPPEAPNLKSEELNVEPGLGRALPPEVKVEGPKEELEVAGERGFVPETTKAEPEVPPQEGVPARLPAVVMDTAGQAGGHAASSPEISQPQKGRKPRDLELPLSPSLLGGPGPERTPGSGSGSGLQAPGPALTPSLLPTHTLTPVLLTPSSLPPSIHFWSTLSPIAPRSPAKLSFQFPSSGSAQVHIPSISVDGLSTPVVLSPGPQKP
Outline: (§1)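 A tag-only sample was pooled with DNA-barcoded human transcription factors that had been expressed in yeast as GST fusions and captured on glutathione beads. The pools were incubated for 30 min at room temperature with 200 nmole of a random double-stranded 16-mer DNA library in Tris/NaCl/DTT/glycerol buffer, then washed, crosslinked with 0.1% formaldehyde, proximity-ligated (BsaI/T4 ligase, 1 h, 37 °C), PCR-amplified and sequenced on an Illumina NextSeq500. Binding signal is each hexamer's read frequency for a factor divided by its frequency for the tag-only sample.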

[2] = biological target: T2, GABPA (Homo sapiens, UniProt Q06546 1-454)
T2 sequence: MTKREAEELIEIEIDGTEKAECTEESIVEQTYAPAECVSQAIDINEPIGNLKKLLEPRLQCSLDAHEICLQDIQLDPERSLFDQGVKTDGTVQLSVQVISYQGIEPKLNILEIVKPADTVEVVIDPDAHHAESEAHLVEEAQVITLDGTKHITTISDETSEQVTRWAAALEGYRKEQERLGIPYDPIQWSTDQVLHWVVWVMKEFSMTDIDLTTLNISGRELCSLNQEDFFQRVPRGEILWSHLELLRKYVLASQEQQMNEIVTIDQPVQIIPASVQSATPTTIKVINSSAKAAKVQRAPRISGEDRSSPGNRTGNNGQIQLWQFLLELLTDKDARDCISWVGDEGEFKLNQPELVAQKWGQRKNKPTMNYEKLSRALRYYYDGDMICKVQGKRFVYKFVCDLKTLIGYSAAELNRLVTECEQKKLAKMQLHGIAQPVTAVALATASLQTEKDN
Outline: as §1

[3] = biological target: T3, ERG (Homo sapiens, UniProt P11308 1-479)
T3 sequence: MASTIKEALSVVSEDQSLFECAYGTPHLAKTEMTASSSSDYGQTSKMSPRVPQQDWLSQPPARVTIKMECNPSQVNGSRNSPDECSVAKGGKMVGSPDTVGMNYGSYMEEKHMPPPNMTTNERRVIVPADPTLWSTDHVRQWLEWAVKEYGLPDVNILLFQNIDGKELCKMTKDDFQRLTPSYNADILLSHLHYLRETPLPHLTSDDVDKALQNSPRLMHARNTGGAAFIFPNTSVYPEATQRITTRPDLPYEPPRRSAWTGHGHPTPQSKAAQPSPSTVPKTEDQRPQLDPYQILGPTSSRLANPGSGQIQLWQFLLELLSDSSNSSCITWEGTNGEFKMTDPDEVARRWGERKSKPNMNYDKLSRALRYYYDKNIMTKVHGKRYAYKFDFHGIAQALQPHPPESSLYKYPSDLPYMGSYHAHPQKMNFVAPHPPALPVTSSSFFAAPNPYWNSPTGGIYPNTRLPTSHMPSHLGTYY
Outline: as §1

[4] = biological target: ELF1 (Homo sapiens, UniProt P32519 1-619)
Sequence of ELF1 (P32519 whole entry): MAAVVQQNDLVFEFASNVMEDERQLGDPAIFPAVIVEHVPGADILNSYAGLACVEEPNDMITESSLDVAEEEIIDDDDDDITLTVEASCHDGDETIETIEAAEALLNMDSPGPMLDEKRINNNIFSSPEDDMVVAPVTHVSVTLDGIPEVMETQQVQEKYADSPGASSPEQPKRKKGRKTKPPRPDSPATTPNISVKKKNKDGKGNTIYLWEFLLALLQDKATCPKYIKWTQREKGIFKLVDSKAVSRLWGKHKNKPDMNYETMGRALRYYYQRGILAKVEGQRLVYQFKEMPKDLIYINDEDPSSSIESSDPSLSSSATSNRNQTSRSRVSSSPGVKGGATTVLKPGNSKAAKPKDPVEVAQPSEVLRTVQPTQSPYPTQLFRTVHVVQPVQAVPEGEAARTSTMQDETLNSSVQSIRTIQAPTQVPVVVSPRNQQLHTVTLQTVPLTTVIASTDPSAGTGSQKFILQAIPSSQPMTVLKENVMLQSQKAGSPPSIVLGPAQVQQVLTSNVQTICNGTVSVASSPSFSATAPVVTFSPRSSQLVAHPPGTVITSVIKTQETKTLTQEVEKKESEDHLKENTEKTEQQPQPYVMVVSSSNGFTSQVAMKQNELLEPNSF
Outline: as §1

[5] = biological target: T4, EHF (Homo sapiens, UniProt Q9NZC4 1-300)
T4 sequence: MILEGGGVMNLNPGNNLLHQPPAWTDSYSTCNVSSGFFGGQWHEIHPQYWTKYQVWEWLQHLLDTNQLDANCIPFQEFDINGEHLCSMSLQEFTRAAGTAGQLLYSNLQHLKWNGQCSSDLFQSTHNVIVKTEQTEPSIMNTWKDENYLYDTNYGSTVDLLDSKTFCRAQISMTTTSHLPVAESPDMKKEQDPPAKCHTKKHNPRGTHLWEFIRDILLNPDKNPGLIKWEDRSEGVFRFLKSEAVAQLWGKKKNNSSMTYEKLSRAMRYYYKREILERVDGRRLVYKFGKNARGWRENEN
Outline: as §1

[6] = biological target: SPIB (Homo sapiens, UniProt Q01892 1-262)
Sequence of SPIB (Q01892 whole entry): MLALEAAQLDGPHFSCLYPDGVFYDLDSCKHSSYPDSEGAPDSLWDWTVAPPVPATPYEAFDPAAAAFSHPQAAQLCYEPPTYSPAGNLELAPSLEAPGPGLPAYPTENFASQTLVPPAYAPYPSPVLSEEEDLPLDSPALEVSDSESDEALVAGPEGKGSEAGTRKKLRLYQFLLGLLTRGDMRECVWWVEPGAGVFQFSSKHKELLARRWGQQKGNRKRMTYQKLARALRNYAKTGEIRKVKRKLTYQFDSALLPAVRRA
Outline: as §1

[7] = biological target: T5, FEV (Homo sapiens, UniProt Q99581 1-238)
T5 sequence: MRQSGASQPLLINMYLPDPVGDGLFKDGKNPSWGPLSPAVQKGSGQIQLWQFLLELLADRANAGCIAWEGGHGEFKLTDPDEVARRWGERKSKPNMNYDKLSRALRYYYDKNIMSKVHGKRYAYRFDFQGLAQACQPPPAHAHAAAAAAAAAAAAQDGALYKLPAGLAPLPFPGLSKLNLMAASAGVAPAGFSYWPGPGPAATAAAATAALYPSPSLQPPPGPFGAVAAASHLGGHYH
Outline: as §1

[8] = biological target: ETV5 (Homo sapiens, UniProt P41161 1-510)
Sequence of ETV5 (P41161 whole entry): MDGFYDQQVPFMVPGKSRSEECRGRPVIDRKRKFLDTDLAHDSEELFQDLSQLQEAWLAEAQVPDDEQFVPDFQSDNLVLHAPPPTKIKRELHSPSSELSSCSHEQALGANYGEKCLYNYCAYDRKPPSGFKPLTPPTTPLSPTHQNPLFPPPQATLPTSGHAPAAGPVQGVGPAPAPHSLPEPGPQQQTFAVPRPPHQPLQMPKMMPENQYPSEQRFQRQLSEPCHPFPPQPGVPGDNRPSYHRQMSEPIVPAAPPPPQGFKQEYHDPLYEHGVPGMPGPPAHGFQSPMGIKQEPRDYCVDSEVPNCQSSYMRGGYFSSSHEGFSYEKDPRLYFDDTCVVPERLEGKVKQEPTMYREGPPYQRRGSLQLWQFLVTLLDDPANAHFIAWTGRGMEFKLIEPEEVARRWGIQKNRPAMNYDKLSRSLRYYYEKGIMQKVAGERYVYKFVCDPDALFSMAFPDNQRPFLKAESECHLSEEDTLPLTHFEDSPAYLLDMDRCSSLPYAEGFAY
Outline: as §1

[9] = biological target: ELF4 (Homo sapiens, UniProt Q99607 1-663)
Sequence of ELF4 (Q99607 whole entry): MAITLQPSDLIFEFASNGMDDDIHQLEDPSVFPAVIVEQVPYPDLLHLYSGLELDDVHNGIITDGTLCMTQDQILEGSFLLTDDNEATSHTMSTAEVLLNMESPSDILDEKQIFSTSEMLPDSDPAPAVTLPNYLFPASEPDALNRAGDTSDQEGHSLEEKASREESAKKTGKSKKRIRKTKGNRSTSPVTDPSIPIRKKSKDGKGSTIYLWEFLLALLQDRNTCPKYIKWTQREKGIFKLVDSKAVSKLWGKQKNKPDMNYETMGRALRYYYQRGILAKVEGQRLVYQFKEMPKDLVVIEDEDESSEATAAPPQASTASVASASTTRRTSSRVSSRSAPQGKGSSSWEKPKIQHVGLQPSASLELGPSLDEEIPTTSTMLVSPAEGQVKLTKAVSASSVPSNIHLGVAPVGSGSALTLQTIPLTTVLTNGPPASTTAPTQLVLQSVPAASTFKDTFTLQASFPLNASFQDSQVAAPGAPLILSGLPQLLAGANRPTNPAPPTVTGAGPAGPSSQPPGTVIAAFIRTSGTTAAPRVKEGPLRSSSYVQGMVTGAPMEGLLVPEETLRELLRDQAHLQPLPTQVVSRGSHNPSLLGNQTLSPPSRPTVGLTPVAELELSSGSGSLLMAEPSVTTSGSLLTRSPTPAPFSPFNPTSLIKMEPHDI
Outline: as §1

[10] = biological target: T6, ELK4 (Homo sapiens, UniProt P28324-2 1-405)
T6 sequence: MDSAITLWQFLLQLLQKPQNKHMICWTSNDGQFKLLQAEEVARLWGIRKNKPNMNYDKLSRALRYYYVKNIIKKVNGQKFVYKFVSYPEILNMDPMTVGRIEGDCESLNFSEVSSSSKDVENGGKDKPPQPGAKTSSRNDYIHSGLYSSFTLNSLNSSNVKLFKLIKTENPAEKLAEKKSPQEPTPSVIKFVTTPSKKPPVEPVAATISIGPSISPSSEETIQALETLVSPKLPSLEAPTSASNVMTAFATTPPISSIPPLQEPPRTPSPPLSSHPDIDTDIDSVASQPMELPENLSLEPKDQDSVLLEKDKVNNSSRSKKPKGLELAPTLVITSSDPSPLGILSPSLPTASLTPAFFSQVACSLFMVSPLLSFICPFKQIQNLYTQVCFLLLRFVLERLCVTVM
Outline: as §1

[11] = biological target: T7, ETV2 (Homo sapiens, UniProt O00321 1-342)
T7 sequence: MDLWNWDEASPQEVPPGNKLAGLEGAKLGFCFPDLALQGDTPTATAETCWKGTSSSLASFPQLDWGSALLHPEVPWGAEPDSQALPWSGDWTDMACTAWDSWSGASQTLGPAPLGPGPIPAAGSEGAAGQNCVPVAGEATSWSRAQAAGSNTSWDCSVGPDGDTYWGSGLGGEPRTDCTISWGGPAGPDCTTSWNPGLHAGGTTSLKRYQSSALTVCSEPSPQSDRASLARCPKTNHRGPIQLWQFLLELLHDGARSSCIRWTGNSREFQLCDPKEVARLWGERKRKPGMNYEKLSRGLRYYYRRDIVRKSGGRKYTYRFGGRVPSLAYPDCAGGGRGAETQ
Outline: as §1

[12] = biological target: T8, ELF3 (Homo sapiens, UniProt P78545 1-371)
T8 sequence: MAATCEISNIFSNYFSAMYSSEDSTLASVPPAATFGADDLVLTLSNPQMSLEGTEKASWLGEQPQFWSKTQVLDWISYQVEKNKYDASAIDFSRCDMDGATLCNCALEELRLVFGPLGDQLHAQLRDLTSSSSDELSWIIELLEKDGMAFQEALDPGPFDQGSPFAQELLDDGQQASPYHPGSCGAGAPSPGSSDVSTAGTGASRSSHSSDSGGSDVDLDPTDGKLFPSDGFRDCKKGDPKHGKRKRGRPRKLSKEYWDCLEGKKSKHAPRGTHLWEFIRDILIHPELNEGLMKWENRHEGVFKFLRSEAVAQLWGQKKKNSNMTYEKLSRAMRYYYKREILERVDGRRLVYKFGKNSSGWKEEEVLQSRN
Outline: as §1

[13] = biological target: ETV1 (Homo sapiens, UniProt P50549 1-477)
Sequence of ETV1 (P50549 whole entry): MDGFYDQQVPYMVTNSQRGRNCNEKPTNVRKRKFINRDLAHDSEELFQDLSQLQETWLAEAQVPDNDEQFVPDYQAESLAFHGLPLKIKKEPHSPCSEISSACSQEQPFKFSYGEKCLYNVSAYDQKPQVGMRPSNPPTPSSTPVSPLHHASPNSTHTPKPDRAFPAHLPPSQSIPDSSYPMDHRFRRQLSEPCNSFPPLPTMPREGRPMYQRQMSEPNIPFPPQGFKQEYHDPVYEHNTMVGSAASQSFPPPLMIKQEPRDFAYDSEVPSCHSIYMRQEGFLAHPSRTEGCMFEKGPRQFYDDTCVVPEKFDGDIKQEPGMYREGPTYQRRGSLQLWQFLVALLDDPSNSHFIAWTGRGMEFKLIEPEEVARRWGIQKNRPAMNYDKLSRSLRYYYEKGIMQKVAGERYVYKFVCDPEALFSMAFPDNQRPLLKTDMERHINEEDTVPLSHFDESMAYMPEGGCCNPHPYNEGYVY
Outline: as §1

[14] = biological target: T9, ERF (Homo sapiens, UniProt P50548 1-548)
T9 sequence: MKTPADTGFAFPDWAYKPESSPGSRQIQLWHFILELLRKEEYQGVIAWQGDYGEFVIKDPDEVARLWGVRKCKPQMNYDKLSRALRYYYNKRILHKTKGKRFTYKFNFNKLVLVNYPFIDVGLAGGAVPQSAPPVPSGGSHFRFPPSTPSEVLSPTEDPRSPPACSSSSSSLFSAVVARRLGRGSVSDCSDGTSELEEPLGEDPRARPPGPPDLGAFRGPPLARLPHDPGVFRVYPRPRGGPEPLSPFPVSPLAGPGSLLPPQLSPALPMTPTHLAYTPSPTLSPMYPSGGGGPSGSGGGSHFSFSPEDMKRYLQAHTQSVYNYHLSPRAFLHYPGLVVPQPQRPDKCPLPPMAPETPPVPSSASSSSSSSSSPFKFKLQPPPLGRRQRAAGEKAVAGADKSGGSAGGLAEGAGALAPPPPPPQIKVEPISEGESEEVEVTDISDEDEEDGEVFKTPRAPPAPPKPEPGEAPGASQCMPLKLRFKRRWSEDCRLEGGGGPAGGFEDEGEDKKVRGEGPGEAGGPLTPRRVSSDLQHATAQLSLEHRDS
Outline: as §1

[15] = biological target: T10, ETV3L (Homo sapiens, UniProt Q6ZN32 1-361)
T10 sequence: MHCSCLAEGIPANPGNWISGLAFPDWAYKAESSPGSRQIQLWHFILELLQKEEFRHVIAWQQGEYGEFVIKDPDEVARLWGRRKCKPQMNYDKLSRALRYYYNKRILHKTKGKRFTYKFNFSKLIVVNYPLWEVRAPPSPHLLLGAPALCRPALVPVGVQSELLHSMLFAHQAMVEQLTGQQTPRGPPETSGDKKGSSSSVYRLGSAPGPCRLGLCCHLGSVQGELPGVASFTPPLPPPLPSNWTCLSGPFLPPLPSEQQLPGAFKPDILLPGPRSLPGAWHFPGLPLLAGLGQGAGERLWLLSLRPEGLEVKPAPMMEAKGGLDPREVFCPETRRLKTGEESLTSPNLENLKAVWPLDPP
Outline: as §1

[16] = biological target: T11, ETS2 (Homo sapiens, UniProt P15036 1-469)
T11 sequence: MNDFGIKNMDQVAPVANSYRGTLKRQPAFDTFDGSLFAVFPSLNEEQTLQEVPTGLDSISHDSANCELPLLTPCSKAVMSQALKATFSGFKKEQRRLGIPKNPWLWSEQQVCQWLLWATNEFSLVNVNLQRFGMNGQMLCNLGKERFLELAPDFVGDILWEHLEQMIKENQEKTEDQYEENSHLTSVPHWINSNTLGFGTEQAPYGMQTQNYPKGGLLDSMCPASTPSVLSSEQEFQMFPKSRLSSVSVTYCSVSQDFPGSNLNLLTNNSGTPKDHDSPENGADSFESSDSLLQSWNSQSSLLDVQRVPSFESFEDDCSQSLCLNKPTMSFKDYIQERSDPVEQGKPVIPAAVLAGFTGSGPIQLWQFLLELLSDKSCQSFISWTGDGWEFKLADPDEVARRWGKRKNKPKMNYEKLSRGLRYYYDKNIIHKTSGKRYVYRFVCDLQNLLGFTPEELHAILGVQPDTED
Outline: as §1

[17] = biological target: T12, ETV7 (Homo sapiens, UniProt Q9Y603 1-341)
T12 sequence: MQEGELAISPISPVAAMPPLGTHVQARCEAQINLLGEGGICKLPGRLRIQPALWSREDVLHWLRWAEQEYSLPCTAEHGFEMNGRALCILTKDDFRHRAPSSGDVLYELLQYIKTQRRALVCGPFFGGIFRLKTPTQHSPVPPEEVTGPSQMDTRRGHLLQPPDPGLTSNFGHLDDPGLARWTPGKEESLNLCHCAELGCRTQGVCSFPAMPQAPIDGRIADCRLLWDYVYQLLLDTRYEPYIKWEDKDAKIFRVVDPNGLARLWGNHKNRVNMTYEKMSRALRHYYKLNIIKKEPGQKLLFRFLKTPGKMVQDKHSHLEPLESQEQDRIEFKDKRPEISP
Outline: as §1

[18] = biological target: T13, ETV3 (Homo sapiens, UniProt P41162-2 1-143)
T13 sequence: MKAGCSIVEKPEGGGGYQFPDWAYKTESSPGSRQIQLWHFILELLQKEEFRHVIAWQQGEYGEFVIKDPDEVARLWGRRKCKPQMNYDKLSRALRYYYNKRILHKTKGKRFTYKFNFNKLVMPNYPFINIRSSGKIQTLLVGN
Outline: as §1

[19] = biological target: ETV6 (Homo sapiens, UniProt P41212 1-452)
Sequence of ETV6 (P41212 whole entry): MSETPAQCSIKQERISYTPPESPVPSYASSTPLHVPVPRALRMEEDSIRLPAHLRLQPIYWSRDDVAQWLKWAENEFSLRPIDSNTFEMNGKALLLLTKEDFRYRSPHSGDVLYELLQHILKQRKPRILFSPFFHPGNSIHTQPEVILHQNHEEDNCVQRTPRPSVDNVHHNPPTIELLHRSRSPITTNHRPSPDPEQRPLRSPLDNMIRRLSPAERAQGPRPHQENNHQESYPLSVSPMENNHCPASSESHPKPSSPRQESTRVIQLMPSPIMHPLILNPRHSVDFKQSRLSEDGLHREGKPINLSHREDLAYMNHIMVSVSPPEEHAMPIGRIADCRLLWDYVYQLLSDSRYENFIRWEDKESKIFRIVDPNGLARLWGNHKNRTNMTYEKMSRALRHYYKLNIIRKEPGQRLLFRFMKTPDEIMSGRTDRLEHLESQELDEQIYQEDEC
Outline: as §1

## GCGTCT
[1]
  binding signal: 1.05 fold enrichment (6-mer frequency, TF over GST control)
[2]
  binding signal: 1.02 fold enrichment (6-mer frequency, TF over GST control)
[3]
  binding signal: 1.08 fold enrichment (6-mer frequency, TF over GST control)
[4]
  binding signal: 1.08 fold enrichment (6-mer frequency, TF over GST control)
[5]
  binding signal: 1.08 fold enrichment (6-mer frequency, TF over GST control)
[6]
  binding signal: 1.19 fold enrichment (6-mer frequency, TF over GST control)
[7]
  binding signal: 1.08 fold enrichment (6-mer frequency, TF over GST control)
[8]
  binding signal: 1.04 fold enrichment (6-mer frequency, TF over GST control)
[9]
  binding signal: 1.04 fold enrichment (6-mer frequency, TF over GST control)
[10]
  binding signal: 1.11 fold enrichment (6-mer frequency, TF over GST control)
[11]
  binding signal: 1.1 fold enrichment (6-mer frequency, TF over GST control)
[12]
  binding signal: 1.34 fold enrichment (6-mer frequency, TF over GST control)
[13]
  binding signal: 1.18 fold enrichment (6-mer frequency, TF over GST control)
[14]
  binding signal: 1.12 fold enrichment (6-mer frequency, TF over GST control)
[15]
  binding signal: 1.1 fold enrichment (6-mer frequency, TF over GST control)
[16]
  binding signal: 1.04 fold enrichment (6-mer frequency, TF over GST control)
[17]
  binding signal: 1.1 fold enrichment (6-mer frequency, TF over GST control)
[18]
  binding signal: 1.11 fold enrichment (6-mer frequency, TF over GST control)
[19]
  binding signal: 1.04 fold enrichment (6-mer frequency, TF over GST control)
